Here are results for 30 molecules from PubChem BioAssay AID504942 (Broad Institute, 2011).

Results with a measured potency or affinity are listed apart. The source made the active and inactive calls. No rule for the calls is given here.

The nature of this test: toxicity to human HeLa cells – cell-based, 48 h, plate reader, cherry-picks, cytotoxicity control, dose response (AID 504942). The settings on record: series mostly up to 38 µM.
`O=C1C=C(c2cc(F)ccc2F)C[C@@H](c2ccc(F)cc2)C1`: the result was inactive.

In the case of `O=C1C2C(C(=O)N1Cc1ccco1)C1C=CC2C12CC2` (stereo not given), the call was inactive.

On to `COc1ccccc1C(C#N)c1cccc(Cl)n1` (stereo not given), for which the molecule was classed as inactive.

In the case of `Cc1cccc(NC(=O)Nc2cc(C)on2)c1`, the call was inactive.

As for `CCOc1ccc(CNC2CCCc3ccccc32)cc1` (stereo not given), the outcome was inactive.

For the molecule `Cc1ccc(S(=O)(=O)NCCC(C)C)cc1[N+](=O)[O-]`, the outcome was inactive.

For the molecule `O=C1C2C3C=CC(C4CC34)C2C(=O)N1Cc1ccco1` (stereo not given), the molecule was classed as inactive.

Consider `O=[N+]([O-])c1ccc(N2CCCCC2)nc1`, for which the molecule was called inactive.

As to `O=CN(c1ccccc1)c1ccc2ccccc2c1`, the call was inactive.

Take `O=C(NCC1CC1)c1cc([N+](=O)[O-])cc([N+](=O)[O-])c1`: the call was inactive.

Take `COC(=O)c1ccc(NC(=S)N2CCCC2)cc1`: the molecule was called inactive.

For `N#CC(c1ccc(Cl)nn1)c1ccccc1Cl` (stereo not given), the molecule was called inactive.

`Cc1ccc(C(C#N)c2ccc(Cl)nn2)cc1` (stereo not given): the molecule was classed as inactive.

`O=C(NC1CCCC1)c1cc(Cl)ccc1[N+](=O)[O-]`: the outcome was inactive.

With `CCOC(=O)c1cc2c(s1)-c1c(C)cccc1OC2`, the call was inactive.

For `CSc1nnc(-c2ccc([N+](=O)[O-])cc2)o1`, the result was inactive.

For the molecule `CCOC(=O)CC(C#N)c1cn(C)c2ccccc12` (stereo not given), the outcome was inactive.

`O=[N+]([O-])c1ccc(-c2cccnc2)cc1`: the result was inactive.

On to `N#CC(c1ccc(Cl)nn1)c1ccc(Cl)cc1Cl` (stereo not given), for which the outcome was inactive.

Consider `COC(=O)c1ccc(OC(=O)c2ccco2)cc1`, for which the outcome was inactive.

Turning to `CCCCCC1CC(COc2ccccc2)OC1=O` (stereo not given), the call was inactive.

Consider `CSC1=N/C(=C\C=C\c2cccs2)C(=O)S1`, for which the result was inactive.

With `N#CC(c1ccc(Cl)cc1)c1cccc(Cl)n1` (stereo not given), the call was inactive.

Consider `OC(c1cccc(Cl)c1)c1nccc2ccccc12` (stereo not given), for which the molecule was called inactive.

In the case of `O=C(/C=C/c1cccs1)c1cc(Cl)ccc1O`, the molecule was called inactive.

Regarding `Cc1cc(NC(=O)c2cc([N+](=O)[O-])ccc2Cl)no1`, the molecule was classed as inactive.

Consider `CCOC(=O)c1ccc(-c2ccc(CO)o2)cc1`, for which the call was inactive.

For the molecule `O=CNC1(c2ccccc2)CCCCC1`, the outcome was inactive.

As for `Cc1ccc2nc(-c3ccc4c(c3)OCCO4)cn2c1`, the outcome was inactive.

In the case of `N#Cc1cc(-c2ccccc2)cnc1Cl`, the result was inactive.
